Measurements from PubChem BioAssay AID1159580 (chemical genetic matrix, 2015).
Where “and” joins values, the source holds several entries; their conditions need not be identical. Identical values can stand only once. The campaign covered roughly 5,500 compounds. About 2,000 (36%) were called active. Roughly 18% stayed inconclusive and do not appear here. Rule as the data show it: active = normalized growth mostly below about 0.91 (no sharp cut-off); inconclusive = no clear call, values can overlap the other calls; inactive = mostly above about 0.92. Some of the results follow.

Test: chemical genetic growth profiling, strain panel (AID 1159580);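 also: tested at 20 µM; growth read once vehicle control cultures reached saturation at 30 °C; 1 = growth at the plate median or of vehicle wells; lower values mean less growth of the strain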
Conditions: S. cerevisiae deletion strains, growth OD

Measured: normalized growth

C=CCc1ccccc1OCC(O)CNC(C)C (stereo not given)
inactive: locus YAL013W, strain DEP1, active compounds read low 1 and 0.978 | locus YAL021C, strain ccr4, active compounds read low 1 | locus YAL026C, strain drs2, active compounds read low 1 | locus YAL030W, strain snc1, active compounds read low 0.995 | locus YAL040C, strain CLN3, active compounds read low 0.974 | locus YBL061C, strain skt5, active compounds read low 1 | locus YBR009C, strain hhf1, active compounds read low 0.971 | locus YBR021W, strain FUR4, active compounds read low 0.998 | locus YBR023C, strain chs3, active compounds read low 1 | locus YBR171W, strain sec66, active compounds read low 0.99 | locus YBR229C, strain ROT2, active compounds read low 1 | locus YBR231C, strain swc5, active compounds read low 0.987 | locus YBR279W, strain paf1, active compounds read low 1 | locus YCL011C, strain gbp2, active compounds read low 0.998 | locus YCL016C, strain dcc1, active compounds read low 0.993 | locus YCL029C, strain bik1, active compounds read low 1.02 | locus YCL061C, strain MRC1 (second series), active compounds read low 1 | locus YCL061C, strain MRC1, active compounds read low 0.999 | locus YCL069W, strain vba3, active compounds read low 0.994 | locus YCR088W, strain abp1, active compounds read low 0.992 | locus YDL005C, strain med2, active compounds read low 0.995 | locus YDL035C, strain GPR1, active compounds read low 0.991 | locus YDL040C, strain nat1, active compounds read low 0.995 | locus YDL074C, strain BRE1, active compounds read low 1.01 | locus YDL101C, strain DUN1, active compounds read low 1.01 | locus YDL134C, strain PPH21, active compounds read low 1.01 | locus YDL185W, strain tfp1, active compounds read low 1 | locus YDL192W, strain arf1, active compounds read low 1.02 | locus YDR001C, strain nth1, active compounds read low 1 | locus YDR069C, strain doa4, active compounds read low 0.979 | locus YDR101C, strain arx1, active compounds read low 1.01 | locus YDR137W, strain rgp1, active compounds read low 0.998 | locus YDR150W, strain NUM1, active compounds read low 1 and 1.02 | locus YDR159W, strain sac3, active compounds read low 0.993 | locus YDR162C, strain NBP2, active compounds read low 1 | locus YDR195W, strain ref2 0.913 | locus YDR297W, strain sur2, active compounds read low 1 | locus YDR318W, strain mcm21, active compounds read low 1.01 | locus YDR334W, strain swr1, active compounds read low 0.997 | locus YDR335W, strain msn5, active compounds read low 1 | locus YDR363W, strain ESC2, active compounds read low 0.973 | locus YDR388W, active compounds read low 1 | locus YDR392W, strain spt3, active compounds read low 0.86 | locus YDR502C, strain sam2, active compounds read low 1.01 | locus YEL003W, strain gim4, active compounds read low 0.992 | locus YEL037C, strain rad23, active compounds read low 0.997 | locus YEL061C, strain CIN8 (second series), active compounds read low 1 | locus YEL061C, strain CIN8, active compounds read low 1 | locus YER002W, strain NOP16, active compounds read low 0.975 | locus YER015W, strain faa2, active compounds read low 0.995 | locus YER016W, strain bim1, active compounds read low 0.985 | locus YER110C, active compounds read low 1.02 | locus YER111C, strain swi4, active compounds read low 0.986 | locus YER155C, strain BEM2 (second series), active compounds read low 0.968 | locus YER155C, strain BEM2, active compounds read low 0.999 | locus YER167W, strain BCK2, active compounds read low 1 | locus YFR010W, strain ubp6, active compounds read low 1 | locus YGL078C, strain dbp3, active compounds read low 1.01 | locus YGL086W, strain mad1, active compounds read low 1 | locus YGL167C, strain pmr1, active compounds read low 0.998 | locus YGL173C, strain kem1, active compounds read low 0.997 | locus YGL227W, strain vid30, active compounds read low 0.987 | locus YGL240W, strain doc1, active compounds read low 0.983 | locus YGL248W, strain PDE1, active compounds read low 0.998 | locus YGL253W, strain hxk2, active compounds read low 1 | locus YGR078C, strain PAC10, active compounds read low 1.01 | locus YGR135W, strain pre9, active compounds read low 1.02 | locus YGR229C, strain SMI1, active compounds read low 0.974 | locus YGR252W, strain gcn5, active compounds read low 0.98 | locus YHR013C, strain ard1, active compounds read low 0.943 | locus YHR027C, strain rpn1, active compounds read low 1 | locus YHR030C, strain SLT2, active compounds read low 1 and 0.989 | locus YHR079C, strain IRE1 (second series), active compounds read low 1.01 | locus YHR079C, strain IRE1, active compounds read low 0.972 | locus YHR094C, strain hxt1, active compounds read low 1 | locus YHR129C, strain ARP1, active compounds read low 1.01 | locus YHR142W, strain chs7, active compounds read low 1.01 | locus YHR200W, strain rpn10, active compounds read low 1 | locus YIL066C, strain RNR3, active compounds read low 1.01 | locus YIL073C, strain SPO22, active compounds read low 1.06 | locus YIL125W, strain kgd1, active compounds read low 1.01 | locus YIR030C, strain dcg1, active compounds read low 1.02 | locus YJL092W, strain hpr5, active compounds read low 1 | locus YJL095W, strain BCK1 (second series), active compounds read low 0.995 | locus YJL095W, strain BCK1, active compounds read low 1.02 and 0.978 | locus YJL115W, strain asf1, active compounds read low 1 | locus YJL129C, strain trk1, active compounds read low 0.998 | locus YJL134W, strain LCB3, active compounds read low 0.997 | locus YJL154C, strain vps35, active compounds read low 0.99 | locus YJL164C, strain tpk1, active compounds read low 1.01 | locus YJL166W, strain qcr8, active compounds read low 1 | locus YJL168C, strain set2, active compounds read low 1.01 | locus YJL187C, strain SWE1 (second series), active compounds read low 1.02 | locus YJL187C, strain SWE1, active compounds read low 1.01 | locus YJR043C, strain POL32, active compounds read low 1
